# In all, about 53,000 compounds went through this assay and about 900 (1.7%) showed an effect of 50% or more. The list comes from a sample in which strong results are over-represented; it also holds similar structures and randomly drawn compounds.
# Test system: Mycobacterium tuberculosis
# Test: Cornell - Phenotypic assay to identify agents that inhibit growth of Mycobacterium tuberculosis
# Format: functional
# Set-up: scale not given: direction of the effect not stated beside the values
# Conditions: 10 mM as filed; unlikely as a test dose
row,Structure (SMILES),Percent Effect [%]
1,Cc1cc(C[C@@H]2COC[C@H]2NCc2ccc(C)c(C)c2)on1.O=C(O)CC(O)(CC(=O)O)C(=O)O,-9.136
2,NC(=O)C1=NC2=NS(=O)(=O)c3ccccc3N2N1Cc1ccc(Cl)cc1,106.1
3,Cc1nccc(CC2COCCN(c3cnccn3)C2)n1 (centres undefined),-7.582
4,CC(NCc1cc(F)ccc1F)c1ccc(OCC(=O)NC2CC2)cc1 (centres undefined),-52.24
5,Cn1ncc(Cl)c1C(=O)N1CCc2nc3sccc3c(=O)n2CC1,-13.36
6,CC(C)N1CCCC(c2cc(C(F)(F)F)nc3nccn23)C1 (centres undefined),55.76
7,O=C(NCCCN1CCOCC1)c1ccc(-n2ccc3ccccc32)s1,-5.378
8,COCCN(C)C[C@H]1C[C@H](CO)CN(C(=O)c2ccn(C)c(=O)c2)C1,18.02
9,Cc1ccc([C@]2(O)CC[C@H]3CN(Cc4ccccc4F)C[C@H]32)nc1.O=C(O)CC(O)(CC(=O)O)C(=O)O,8.735
10,COCC(=O)N1CCCC(C(=O)N(C)CCn2ccnc2C)C1 (centres undefined),-64.71
11,O=C(O)C(F)(F)F.O=S(=O)(NCC1COCc2c(-c3ccncc3)nnn2C1)C1CC1 (centres undefined),13.64
12,CC(C)C(=O)NCCCNC(=O)Nc1cc(-c2ccccc2)ns1,30.68
13,COc1coc(C(=O)Nc2nc(-c3cccnc3)cs2)cc1=O,11.19
14,Cc1cc(C(C)(O)CNC(=O)C2(C)CCCC2)c(C)o1 (centres undefined),32.83
15,CC(O)CNC(=O)c1nc(Cc2c(Cl)cccc2Cl)no1 (centres undefined),19.28
16,CC1CCN(c2ccnc3ccc(Br)cc23)CC1,84.63
17,COc1ccccc1N1CCC(CNCc2cccc(C#N)c2)C1 (centres undefined),33.02
18,COc1ccccc1C(=O)N1CCC(Nc2ccc(C)nn2)CC1,2.292
19,O=C(N1CCCC(n2cncn2)C1)C1(c2cccc(F)c2)CCCC1 (centres undefined),-7.361
20,CC(C)(C)c1nc(CN(CCO)Cc2cc(Br)ccc2F)no1,21.92
21,CCCN1CCC(c2cc(CCOc3ccc(C(F)(F)F)cc3)[nH]n2)C1 (centres undefined),74.52
22,COCCn1ccc2c(NC(=O)C(C)C)cccc21,18.08
23,Cc1nn(C)cc1CN1CCCC1c1cccc(Nc2nccs2)n1 (centres undefined),56.13

row,Structure (SMILES),Percent Effect [%]
1,CC(C)N1CCO[C@H]2CN(Cc3cc[nH]n3)C[C@H]21.O=C(O)C(F)(F)F.O=C(O)C(F)(F)F,-4.182
2,O=C(c1cc(C2CC2)on1)N1CCC(Oc2ncccc2Cl)CC1,82.03
3,Cc1noc(C)c1S(=O)(=O)NCC(O)c1ccc2c(c1)CCO2 (centres undefined),-26.48
4,COc1ccc(OC)c(C2CCN(CC(C)(C)N3CCOCC3)C2)c1 (centres undefined),-53.82
5,Cc1cc(N(C)Cc2ccsc2)n2nc(C)c(C)c2n1,80.58
6,NC(=O)CN1CC(c2nc(C3CC3)no2)C1.O=C(O)C(=O)O,-1.644
7,COC(=O)C(NC(=O)COC1CCCCC1)c1ccccc1 (centres undefined),43.33
8,O=C(COc1ccc2c(c1)CCC2)N1CCOCC1c1ncon1 (centres undefined),12.9
9,Cc1nn(C)cc1C(=O)NCc1csc(C2CC2)n1,0.3942
10,O=C(O)C(F)(F)F.O=C(O)C(F)(F)F.O=C(O)C(F)(F)F.c1cnc(NC[C@H]2OC[C@@H]3CCN(Cc4cccnc4)C[C@@H]32)nc1,43.57
11,O=C(CN1CCCC1Cn1cncn1)Nc1ccnn1C1CCCC1 (centres undefined),39.34
12,COc1ccc(Cl)cc1S(=O)(=O)N(C)CC(=O)Nc1ccccc1,28.1
13,CCCOc1ccc(Cl)cc1C(=O)N1CCC(n2cncn2)CC1,-8.806
14,CC(C)CCc1n[nH]c(C(=O)O)c1I,42.63
15,CCCc1nc(CN(CCO)Cc2cc(Br)ccc2F)no1,55.91
16,Cc1ccccc1S(=O)(=O)N[C@@H]1CC[C@@H](N2CCNC(=O)C2)[C@@H]1O,54.18
17,CN1CCN(Cc2cccnc2)C(=O)C12CCN(Cc1ccco1)CC2.O=C(O)C(F)(F)F.O=C(O)C(F)(F)F.O=C(O)C(F)(F)F,15.2
18,CSc1ccc(C)c(C(=O)Nc2c(C(N)=O)n[nH]c2C)c1,-17.81
19,CNC(=O)C1CCCN(C(=O)c2cncs2)C1 (centres undefined),43.16
20,CCCN1CCN(Cc2cc3cc(OCC)ccc3[nH]c2=O)CC1,16.06
21,CC(C)c1ncncc1C(=O)N1CCN(Cc2ccsc2)CC1,5.12
22,CC(C)Oc1ncnc2c1CCN(Cc1ccco1)CC2.O=C(O)C(F)(F)F,21.95
23,CC(C)c1nn(C)c(N(C)C)c1CNCC(O)c1ccccc1 (centres undefined),39.56

row,Structure (SMILES),Percent Effect [%]
1,COCCOc1ccc(NC(=O)N(CCO)C2CC2)cn1,5.522
2,Br.Cc1ccc(N(CC(=O)c2ccc(Br)cc2)C2=NCCCCC2)cc1,102.8
3,CNC(=O)CNCC1(O)CCCN(Cc2ccc(F)c(F)c2)C1=O (centres undefined),-12.88
4,CCOc1cc(CN(C)CCCC#N)ccc1OC(F)F,7.532
5,Cc1cc(C(N)=O)ccc1NC(=O)c1nc(N2CCCC2)ncc1Cl,105.8
6,Cc1noc(C)c1CNC(=O)N1CCCC(C)CC1 (centres undefined),12.27
7,CC1=N[C@@]2(CC[C@@H]3CN(C(=O)NCc4ccccc4C)C[C@@H]32)C(=O)N1,15.83
8,CC(NC(=O)NCCCn1cccn1)c1ccccn1 (centres undefined),-6.373
9,O=C(NC1CC1)N1C[C@H]2CN(Cc3cccc(F)c3)C(=O)[C@H]2C1,-1.024
10,Cc1noc(-c2ccc(-n3ncc(C(=O)O)c3C)nc2)n1,11.73
11,Cc1nc(CCC(N)=O)cc(C2CCCCN2S(C)(=O)=O)n1 (centres undefined),34.9
12,O=C(NCCCN1CCCCC1)c1ccc(-n2ccc3ccccc32)s1,59.15
13,CCc1ccc(C(COC)NC(=O)c2ccc(C(N)=O)cc2)o1 (centres undefined),17.07
14,COC(=O)CCCN(C)C(c1cccnc1)c1ccc(F)cc1F (centres undefined),105.8
15,COc1ccc(NC(=O)C2CC(=O)n3cnnc3S2)cc1 (centres undefined),106.3
16,COCCC(C)NC(=O)c1cc(Br)c2c(c1)OCCO2 (centres undefined),13.03
17,CCCNC(=O)CNC(=O)c1scnc1C,-19.92
18,CC(C)c1ccc(CN[C@@H]2COC[C@H]2c2ccc(F)cc2)cc1,38.02
19,CC(=O)N1C[C@@H]2CN(S(=O)(=O)C3CC3)CCO[C@@H]2C1,-7.882
20,Cc1ccc(-c2noc(C3CCN3C(=O)c3c(C)noc3C)n2)s1 (centres undefined),48.41
21,Cc1nc2c(Nc3ccc(C#N)cc3)nc(N)nc2n1C,2.918
22,CN(C)c1ncc(C2Nc3cc(Cl)ccc3C3=NCCCN32)cn1.Cl (centres undefined),8.449
23,c1coc(CNCC2Cn3nncc3CO2)c1 (centres undefined),-14.67
